High-throughput results (PubChem BioAssay)
The entries come from a sample that favours hits as a whole.
Tg IFNy HTS: inhibitors of Toxoplasma gondii growth with IFN-gamma; Toxoplasma gondii growth in IFN-gamma-treated host cells; active compounds read low; activity change, negative = inhibition, % (no concentration beside the values); 69,000 compounds, 3.8% hits; in the data active means activity change below about -70%, passing the limit was not always enough;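 further: host cells are HeLa cells infected with Toxoplasma gondii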
* hit, by the source's call; ! = not active in a repeat.

SMILES	Tg IFNy HTS
O=C(NCc1ccccc1Cl)c1c(O)c2cccnc2n(-c2cccc(F)c2)c1=O	96
Cc1ccc2c(c1)CCCN2C(=O)CN(C)C(C)c1ccon1 (centres undefined)	41
O=C(NCc1cccc(F)c1)Nc1ccc(-c2nc(-c3ccccc3)co2)cc1	21
COc1ccc(-c2nc(CNS(=O)(=O)c3ccc(C)cc3C)c(C)o2)cc1	9
c1ccc2c(N3CCN(Cc4cccc5nccnc45)CC3)ncnc2c1	-17
Cc1ccc2[nH]c(=O)c(-c3nc(-c4ccc(Cl)c(F)c4)no3)c(O)c2c1	8
CCOC(=O)[C@@]12CC=CCN(C(=O)c3sccc3S(=O)(=O)C(C)(C)C)[C@@H]1CCC2	3
C[C@H]1CCCCO[C@H](CN(C)C(=O)C2CCCCC2)[C@@H](C)CN([C@@H](C)CO)C(=O)c2cc(NS(=O)(=O)c3ccccc3)ccc2O1	-33
CCOc1ccc2nc(NC(=O)CSc3nnc(-c4ccco4)n3C)sc2c1	317
Cc1noc(-c2cc(=O)n(CC(=O)Nc3ccccc3C)c3ccccc23)n1	-9
CC(C)(C)c1nc2ccccc2c2nnc(SCc3ccccn3)n12	-79*
Cc1cc(C(F)(F)F)nc(CCNC(=O)c2c(O)cccc2O)n1	-2
O=C(c1cc2cccnc2n(Cc2ccccc2F)c1=O)N1CCN(c2ccccc2F)CC1	36
CN1CCN(S(=O)(=O)c2ccc(C(=O)NC3CCCCC3)cc2)CC1	-6
c1ccc(CSc2nnnn2-c2ccc3c(c2)OCO3)nc1	26
O=C(Cn1ncc2c(N3CCCCCC3)ncnc21)NCc1cccc(Br)c1	-23
Cc1ccc(C(=O)CSc2ncn(-c3ccccc3)n2)cc1	12
CC(CN(C)Cc1cc2c(cc1Cl)OCO2)N1CCOCC1 (centres undefined)	58
OC[C@@H]1[C@H](c2ccc(-c3ccc(F)cc3)cc2)[C@@H](CNC2CCCC2)N1CCC(F)(F)F	-46
CCN(Cc1ccccc1)C(=O)c1cc(COc2cncc(Cl)c2)on1	-30
CN(C)C(=S)NCCC1=CCCCC1	13
CN1CC[C@@H](c2c(O)cc(O)c3c(=O)cc(-c4ccccc4Cl)oc23)[C@@H]1CO	-74*
C[C@@H]1CN([C@H](C)CO)C(=O)c2ccccc2-c2ccccc2CO[C@H]1CN(C)C(=O)Nc1cccc(C(F)(F)F)c1	-37
CN(Cc1cccc2ncccc12)Cc1cnn2cccnc12	2
CCN1C(=O)[C@@H]2CN(C(C)=O)C[C@@H]2C12CCN(C(=O)COC)CC2	2
SMILES	Tg IFNy HTS
COCC(=O)Nc1ccc2c(c1)C(=O)N(C)[C@H]1CC[C@@H](CC(=O)N3CCc4ccccc4C3)O[C@@H]1CO2	23
C[C@H]1CN([C@@H](C)CO)C(=O)Cc2cc(NC(=O)C3CCCCC3)ccc2O[C@@H]1CN(C)Cc1ccc(Cl)c(Cl)c1	-40
O=C1C(=O)N(Cc2ccc(Cl)c(Cl)c2)c2ccccc21	20
O=C(c1coc(-c2ccccc2)n1)N1CCCN(Cc2noc(-c3ccccc3)n2)CC1	-6
COCCOC(=O)N1CCC(c2nn(C)c(=O)n2-c2ccccc2)CC1	4
COc1ccc(S(=O)(=O)N(C)C[C@H]2OCCCC[C@@H](C)Oc3ccc(NC(=O)Cc4ccccc4)cc3C(=O)N([C@@H](C)CO)C[C@H]2C)cc1	-102*
O=C(c1cscn1)N1CCOC2(CCN(CC3CC3)CC2)C1	35
CCSc1ncc(CN(C)Cc2n[nH]c3c2CCCC3)cn1	-54
Cc1cccc(N2C[C@@H]3CN(c4cccnc4)C(=O)[C@@H]3C2)n1	21
C#Cc1cccc(Nc2ncnc3cc(OCCOC)c(OCCOC)cc23)c1	-47
CC1c2cccn2CCN1C(=O)CCCc1nc(-c2ccco2)no1 (centres undefined)	-9
CCCC#Cc1ccc2c(c1)O[C@H](CN(C)Cc1ccccn1)[C@H](C)CN([C@@H](C)CO)S2(=O)=O	-94*
CC(C)COC(=O)N(C)C[C@H]1OCc2ccccc2-c2ccccc2C(=O)N([C@@H](C)CO)C[C@H]1C	-37
CC1Cc2ccccc2N1S(=O)(=O)c1csc(C(=O)Nc2ccccc2)c1 (centres undefined)	-103*
CC(C)OC(=O)c1cn(Cc2c(F)cccc2F)c2sc(-c3ccc(NC(=O)C(C)C)cc3)c(CN(C)Cc3ccccc3)c2c1=O	-80*
Cc1nccn1-c1ccccc1CNC(=O)c1cc(C(C)C)nn1C	-2
O=C(c1ccn[nH]1)N1CCC(c2cc3nc(-c4cccs4)cc(C(F)(F)F)n3n2)C1 (centres undefined)	-46
CCOc1ccc(-c2ccnc3c2ccn3C)nn1	67
OC(CCN1CCCC1)(c1ccccc1)C1CCCCC1 (centres undefined)	-42
COc1cc(Nc2c(C#N)cnc3cc(OCCCN4CCN(C)CC4)c(OC)cc23)c(Cl)cc1Cl	-79*
O=C(NCc1cccc(Cl)c1)c1ccc2c(c1)CCC(=O)N2Cc1ccccc1	-100*
COC(=O)Nc1nc2ccc(SC(C)C)cc2[nH]1	-66
COc1ccccc1C(=O)Nc1ccc(-c2nc(Cn3nc(C)cc3C)c(C)o2)cc1	-85*
COC(=O)Nc1nc2ccc(S(=O)c3ccccc3)cc2[nH]1 (centres undefined)	-75*!
Cc1nc2cc3ccccc3cc2c(=O)[nH]1	63
SMILES	Tg IFNy HTS
Cc1cccnc1CN1CCC2(CC1)CC(NC(=O)c1ccnnc1)C2	266
CS(=O)(=O)c1cccnc1C1CCN(C(=O)Cc2ccc3c(c2)OCO3)CC1	-27
Cc1sc2c(c1C)C(=O)CS(=O)(=O)N2C	27
O=C(c1cccc(O)c1)N1CCCC2(COCCN(CC3CC3)C2)C1 (centres undefined)	-2
CCSc1ccc(-c2noc(-c3cccc(C(F)(F)F)c3)n2)cn1	71
COc1ccc(C2NCCc3c2[nH]c2ccccc32)cc1CN1CCN(c2ccc([N+](=O)[O-])cc2)CC1 (centres undefined)	-117*
COc1cccc(-c2ccc3c(c2)[C@H]2[C@H](CCN2C(=O)c2ccccc2F)[C@@H](CO)N3C)c1	-62
O=C(Cn1nnc(N2CCOCC2)n1)c1ccccc1	-6
O=C(NCCCN1CCCCC1)c1csc(-c2ccc(N3CCCC3)nc2)n1	16
Cc1ccc2nc(COCC(=O)Nc3ncc(Cc4ccccc4)s3)[nH]c2c1	12
COC(=O)c1c(NCC(C)C)c2cccc(Cl)c2[nH]c1=O	-7
CN(C)CCCN1c2ccccc2Sc2ccccc21	-22
COc1ccc(-c2cc3c(C)nc(N)nc3n(C3CCC(OCCO)CC3)c2=O)cn1 (centres undefined)	-83*
COC(=O)CC(=O)NC(CSC(=O)Nc1ccc(OC(F)(F)F)cc1)C(=O)OC (centres undefined)	-7
FC(F)(F)c1cccc(Nc2nnc(-c3cccnc3)s2)c1	-9
C[C@@H]1CN([C@@H](C)CO)C(=O)c2cc(NS(=O)(=O)c3cn(C)cn3)ccc2O[C@@H](C)CCCCO[C@H]1CN(C)Cc1ccc2c(c1)OCO2	163
COc1ccccc1-c1cnc2c(c1)C(=O)N([C@@H](C)CO)C[C@H](C)[C@@H](CN(C)C(=O)CC1CC1)O2	-41
OC[C@H]1O[C@@H](n2cnc3c(N[C@H]4CCC[C@@H]4O)ncnc32)[C@H](O)[C@@H]1O	8
CCOC(=O)c1sc(NC(=O)CSc2n[nH]c(-c3ccccn3)n2)c(C#N)c1C	-108*
O=C(NCc1cccnc1)c1ccccc1C(=O)Nc1sc2ccccc2c1Cl	-94*
CCc1c(C)nn(CC(=O)N2CCn3cccc3C2C)c1C (centres undefined)	-2
O=c1[nH]c2cc(Cl)c(Cl)cc2[nH]c1=O	-72*
CC[C@H](C)[C@H]1O[C@]2(CC[C@@H]1C)C[C@@H]1C[C@@H](C/C=C(\C)[C@@H](O[C@H]3C[C@H](OC)[C@@H](O[C@H]4C[C@H](OC)[C@@H](O)[C@H](C)O4)[C@H](C)O3)[C@@H](C)/C=C/C=C3\CO[C@@H]4[C@H](O)C(C)=C[C@@H](C(=O)O1)[C@]34O)O2	-87*!
CCn1ncc(C(=O)N2CCCC3(C2)NC(=O)c2ccccc2O3)c1C (centres undefined)	3
COCC(=O)Nc1ccc(-c2nc(Cn3nc(C)c(C)c3C)c(C)o2)cc1	60
